Screens from PubChem.
Sampled rows, rich in hits. Any-hit rate of the full collection: about 2.1%.
ERAP1 HTS inh = human ERAP1 aminopeptidase inhibitors, primary screen, biochemical, single point, plate reader; recombinant ERAP1, Leu-AMC fluorescence, 60 min; inhibition, % at 10.7 µM; 340,000 tested, 0.15% active; AID 652197, 2013;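 active = mean replicate inhibition of at least 30%, or all replicates individually reaching that 30% level; inactive = mean below 30% and not every replicate reaching it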;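 also: 0% = neutral control wells and 100% = L-leucinethiol positive control wells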
ARNT-TACC3 inh = disruptors of ARNT/TACC3 protein interaction, primary screen, biochemical, AlphaScreen, single concentration | 390,000 tested, 0.66% active | Transforming acidic coiled-coil-containing protein 3 (Homo sapiens), Q9Y6A5 | AID 623870, 2012 | inhibition, % at 9.99 µM | AlphaScreen His-ARNT PAS-B/GST-TACC3 binding, luminescence; TACC3 fragment carries E629A point mutation;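 active = mean inhibition of replicates at least 50% and at least half of replicates each reaching 50%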;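 also: 0% = complete ARNT plus TACC3 wells and 100% = ARNT alone without TACC3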
Ecoli rRNA inh = reduced GFP signal of wild-type E. coli, primary screen, bacterial rRNA inhibitor project, GFP/RFP fluorescence, OD600, single point | AID 720706, 2013 | E. coli WT GFP vs humanized-ribosome RFP mutants, 24 h; stronger effect = lower value; DMSO median 0, no signal -100 | GFP signal change (wild-type ribosome), % (no concentration beside the values) | 350,000 tested, 1.6% active;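 active = significant combined selectivity score with lowered wild-type GFP, culture density cut under 30%, mutant RFP and density less affected; inactive = any of these conditions unmet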
PvdQ acylase = P. aeruginosa PvdQ acylase inhibitors, primary screen, biochemical, fluorescence, plate reader and imaging, single point; purified PvdQ acylase; 340,000 tested, 0.063% active; inhibition, % at 10 µM; PvdQ acylase [Pseudomonas aeruginosa LESB58]; in the data active = inhibition above about 30%, passing the limit was not always enough;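 also: 0% = vehicle neutral wells and 100% = reference inhibitor wells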
CFTR F508del cor = F508del CFTR correction, initial screen, CFBE line, single point; 350,000 tested, 0.36% active; CFBE cells, YFP halide quenching; stimulated with forskolin plus potentiator P3; % fluorescence drop versus neutral controls; activity (quench increase), % at 7.58 µM;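 active = mean added fluorescence quench of at least 8% versus neutral control, with both replicates also reaching 8%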;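 also: cells transiently co-express mutant CFTR-F508del with the halide-sensitive YFP; corrector assay measuring rescue of mutant channel to the surface after 24 h compound exposure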
The depositor's hits bear a star; / = no result given; ! = repeats disagree.

SMILES | ERAP1 HTS inh | ARNT-TACC3 inh | Ecoli rRNA inh | PvdQ acylase | CFTR F508del cor
CC(=O)Nc1ccc(Nc2cc(C(C)C)nc3c(-c4ccccc4)c(C)nn23)cc1 | 5 | -19 | 2 | 4 | 0
Cc1ccc(CNC(=O)CNC(=S)N(Cc2ccccc2)Cc2ccccc2F)cc1 | 5 | -3 | -30* | 5 | -3
CNC[C@@H]1Oc2ccc(NC(=O)NC(C)C)cc2C(=O)N(C)C[C@H]1C | / | / | 2 | / | /
Cc1cc(=O)[nH]c(N/N=C/c2c(O)n(-c3ccccc3)c(=O)c3ccccc23)n1 | 0 | 72* | 24 | 13 | /
C[C@H](CO)N1C[C@H](C)[C@@H](CN(C)Cc2ccccc2)Oc2ncc(C#Cc3cccnc3)cc2C1=O | -1 | 1 | -3 | / | 2
Cc1ccc(-c2csc(Nc3ccccn3)n2)cc1 | -1 | 1 | -40 | -13 | 8.7*
Cc1cccc(C2C3=C(Nc4[nH]n(-c5ccccc5)c(=O)c42)c2ccccc2C3=O)c1 (stereo not given) | 7 | 4 | -38* | -2 | /
Cc1ccc(S(=O)(=O)Nc2cccc3ncccc23)s1 | 4 | 70* | -55 | -9 | /
O=C(Cc1ccccc1)N1C[C@@H]2[C@H](c3ccccc31)[C@@H](CO)N2C(=O)C1CCCCC1 | -1 | 4 | -3 | / | 2
O=C(C[C@H]1CC[C@H]2[C@@H](COC[C@@H](O)CN2C(=O)c2cccnc2)O1)Nc1ccc(-c2ccccc2)cc1 | -1 | -1 | -2 | / | 0
CC1Nc2ncnc(N3CCOCC3)c2N(Cc2ccccc2)C1=O (stereo not given) | -2 | 23* | 4 | -7 | 0
CCC1=Nc2cc(C(=O)NCC3CCCO3)ccc2Sc2ccc(Br)cc21 (stereo not given) | 2 | 0 | -4 | 13 | 4
CC(Sc1nc2ccccc2s1)C(=O)Nc1ccc2c(c1)OCO2 (stereo not given) | / | -15 | / | -21 | /
CC1(C)CC(=O)C=C(c2ccc(COC(=O)c3ccccc3)cc2)C1=O | / | / | -20* | / | 3
CN(C)C(=O)c1cccc(-c2ccc(C3[C@H]4CNC[C@@H]3N4Cc3cccc(C(F)(F)F)c3)cc2)c1 (stereo not given in full) | -3 | / | 7 | / | -1
CN1CCN(CCC(=O)N/N=C/c2cc([N+](=O)[O-])ccc2O)CC1 | / | 75* | / | -6 | /
Cc1noc(C)c1S(=O)(=O)Nc1ccc2c(c1)C(=O)N([C@@H](C)CO)C[C@@H](C)[C@@H](CN(C)S(=O)(=O)c1ccc(F)cc1)OCCCC[C@H](C)O2 | 2 | -3 | 1 | / | 7
CC[n+]1c(C)sc2cc(OC)ccc21 | 30* | -6 | 16 | -12 | -3
CC1Cc2ccccc2N1C(=O)c1ccc(N2CCCCC2)c([N+](=O)[O-])c1 (stereo not given) | -2 | 3 | -30* | -14 | -2
Cc1cc(/C=C(\C#N)C(=O)NCCc2c[nH]c3ccccc23)c(C)n1C | 0 | / | -38* | 6 | -1
COc1ccc(NC(=O)Nc2cc(C(C)(C)C)on2)cc1OC | -3 | 5 | -26* | -20 | 0
COc1ccc(-n2sc3ccc(F)cc3c2=O)cc1 | 6 | 0 | -34 | 8 | 0
CC(C)=CCOc1ccc2ccc(=O)oc2c1 | -1 | -11 | 5 | 5 | -3
O=C(N[C@H]1CC[C@@H](CCNC(=O)C2CC2)O[C@H]1CO)c1ccccn1 | -1 | -1 | 0 | / | 0
CCSC1=NCCN1S(=O)(=O)c1ccc2ccccc2c1 | -1 | -9 | -30* | -10 | 1
CC(C)NC(=O)N[C@@H]1CC[C@@H](CCNS(=O)(=O)c2ccc(F)cc2)O[C@H]1CO | 1 | 8 | 2 | / | -2
CCCOc1cc(N(CC)CC)ccc1/C=C(/C#N)c1nc2ccc(C)cc2[nH]1 | -3 | 4 | 28 | 0 | 34*
COc1ccccc1NS(=O)(=O)c1cc(-c2cnc(C3CC3)o2)ccc1C | -3 | 1 | -29 | -12 | 8.3*
